Compounds with a hit are over-represented: about 1.6% of the library has one in this group of screens.
KCNQ2 block – blocks the rat KCNQ2 potassium channel. O88943. CHO-K1 KCNQ2, FluxOR thallium flux, 20 min; stronger effect = lower value. B-score at 10 µM. 1.1% of 310,000 active;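 active = fluorescence ratio B-score at most minus 3 library SDs, with starting brightness B-score within 2 library SDs, cut at about -5.5 in these data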
Target sequence (O88943 whole entry, looked up): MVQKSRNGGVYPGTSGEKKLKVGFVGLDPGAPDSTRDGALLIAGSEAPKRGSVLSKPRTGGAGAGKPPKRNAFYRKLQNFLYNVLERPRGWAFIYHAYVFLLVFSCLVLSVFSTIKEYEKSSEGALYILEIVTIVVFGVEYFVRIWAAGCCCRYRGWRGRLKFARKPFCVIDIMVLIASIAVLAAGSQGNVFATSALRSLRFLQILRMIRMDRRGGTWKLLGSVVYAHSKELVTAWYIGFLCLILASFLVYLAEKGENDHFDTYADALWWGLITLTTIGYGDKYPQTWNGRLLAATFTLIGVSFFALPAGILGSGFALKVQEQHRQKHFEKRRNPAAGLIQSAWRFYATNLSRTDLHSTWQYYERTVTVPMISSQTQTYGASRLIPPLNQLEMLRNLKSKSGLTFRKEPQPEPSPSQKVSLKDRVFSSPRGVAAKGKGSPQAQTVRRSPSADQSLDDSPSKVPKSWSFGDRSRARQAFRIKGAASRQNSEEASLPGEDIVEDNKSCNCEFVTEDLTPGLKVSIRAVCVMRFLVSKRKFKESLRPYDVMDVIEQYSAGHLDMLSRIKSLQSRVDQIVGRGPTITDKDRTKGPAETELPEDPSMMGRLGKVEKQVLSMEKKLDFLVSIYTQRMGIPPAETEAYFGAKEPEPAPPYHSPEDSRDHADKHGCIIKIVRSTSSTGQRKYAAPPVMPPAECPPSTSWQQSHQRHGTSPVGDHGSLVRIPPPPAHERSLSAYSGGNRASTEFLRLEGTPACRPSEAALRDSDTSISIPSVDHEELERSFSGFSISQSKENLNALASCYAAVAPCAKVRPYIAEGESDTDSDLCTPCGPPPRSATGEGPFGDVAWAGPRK
KCNQ2 pot – KCNQ2 (rat) channel potentiation | AID 2239 | O88943 | 0.54% of 310,000 active | CHO-K1 KCNQ2, FluxOR thallium flux fluorescence; stronger effect = higher value | B-score at 10 µM;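 active = fluorescence ratio B-score at least 3 SD of library B-scores, with initial fluorescence B-score within 3 of them, cut at about 5.3 in these data; same plate scores as AID 2156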;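 also: B-score of peak minus minimum over baseline fluorescence ratio after K+ and Tl+ stimulus; positive B-score means potentiation of KCNQ2 with more thallium influx and brighter signal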
* marks the source's active call; other numbers are inactive results; i = inactive; . = no result given.

SMILES	KCNQ2 block	KCNQ2 pot
COc1ccc(CCNc2nc(C)nc3c2oc2ccccc23)cc1OC	-5.63*	-5.63
Cc1ccc(OCCNC(=O)Cc2ccc(S(=O)(=O)N3CCOCC3)s2)cc1	i	1.24
CC(OC(=O)C1CCN(S(=O)(=O)c2ccc(F)cc2)CC1)C(=O)NC1CCCCC1C (stereo not given)	i	2.26
CCn1c(C)c(C)c2cc(C(=O)N3CCc4ccccc4C3)ccc21	-6.04*	-6.04
C=CC[C@@H]1C=C[C@H](O/N=C/c2ccc(C(=O)N3[C@H](c4ccc(C)cc4)[C@@H](C)CC[C@H]3C(=O)OC)cc2)[C@@H](CO)O1	-6.08*	-6.08
COc1ccc(CC(=O)Nc2nc(C)cs2)cc1	i	.
COc1ccc(CNc2nc(S(=O)(=O)c3ccccc3)c(Cl)s2)cc1OC	i	0.14
CCS(=O)(=O)NCCNc1ccc([N+](=O)[O-])cc1	i	.
Clc1cc(Cl)cc(CSc2nnc(-c3sccc3-n3cccc3)o2)c1	-5.89*	-5.89
Cc1sc(NC(=O)c2ccco2)c(C(c2cccnc2)N2CCN(CCO)CC2)c1C (stereo not given)	i	1.13
Cc1cc(Cl)ccc1OCC(=O)OCC(=O)N(CC(C)C)c1c(N)n(Cc2ccccc2)c(=O)[nH]c1=O	i	.
COc1ccc(CCNC(=O)C2CCCN(S(=O)(=O)c3ccccc3)C2)cc1 (stereo not given)	i	1.01
CCOC(=O)C1CCN(S(=O)(=O)c2ccc(C)c(C)c2)CC1	i	1.19
COc1ccc([N+](=O)[O-])cc1NC(=O)CSCc1ccc(Br)cc1	i	5.53*
COc1ccccc1N(C(=O)c1cncc(Br)c1)c1nc(-c2ccc(C)cc2)cs1	i	.
O=C(COC(=O)C1(c2ccccc2F)CCCC1)NCc1ccc2c(c1)OCO2	-7.08*	-7.08
COc1ccc(NC(=O)C(c2ccccc2)N2CCN(c3ccccn3)CC2)cc1Cl (stereo not given)	-6.35*	-6.35
Cc1ccc(N(C(=O)c2csnn2)C(C(=O)NC2CCCCC2)c2ccncc2)c(C)c1 (stereo not given)	i	0.36
CCCCn1cnc2cc(C)c(C)cc21	i	0.98
Cc1ccc(NC(=S)N(Cc2ccco2)C(C)c2cccs2)c(Cl)c1 (stereo not given)	-6.18*	-6.18
Cc1ccc2oc(=O)c3cc(C(=O)NCCCN4C(C)CCCC4C)sc3c2c1 (stereo not given)	i	0.18
CCOc1ccc(CCn2c(-c3ccco3)nc3ccccc3c2=O)cc1OCC	-6.88*	-6.88
CC(C)[C@@H]1CC[C@@H](C)c2c(-c3ccccc3)n[nH]c21	-7.2*	-7.2
Cc1onc(-c2ccccc2Cl)c1C(=O)N1CCCCCC1	i	1.99
Cc1cc(=S)c2cccc(C)c2[nH]1	i	.
SMILES	KCNQ2 block	KCNQ2 pot
Cc1ccc(NC(=O)C(c2ccccc2)C2CCCC2)cc1 (stereo not given)	i	.
CC1=NN(c2ccc(C)cc2)C(=O)/C1=C\C=C\c1ccccc1	i	.
COc1ccc(N(C)C(=O)CCC(=O)Nc2ccc3nc(N4CCOCC4)cc(C)c3c2)c(OC)c1	-7.79*	-7.79
COCCn1c(SCC(=O)N2CCCc3ccccc32)nc2ccccc2c1=O	-6.72*	-6.72
CCCS(=O)(=O)N1CCN(Cc2ccc3c(c2)c2ccccc2n3CC)CC1	i	.
C[C@@]12C(=O)N(CCO)CC(=O)N1[C@H](/C=C/c1ccccc1)[C@@H]1C(=O)N(c3ccccc3)C(=O)[C@@H]12	i	0.48
COc1ccc(-c2csc3ncn(CC(=O)N4CCOCC4)c(=O)c23)cc1	i	.
COC(=O)c1cn(CC(=O)Nc2ccccc2C)c2ccccc12	i	0.22
C/C(=N\Nc1nc(C)c(C)s1)c1ccc([N+](=O)[O-])cc1	i	5.37*
Cc1cccc(/C=N\NC(=O)c2ccc(Cl)cc2)c1O	i	2.47
CCCCOC(=O)n1c(=S)oc2cc(Cl)ccc21	i	1.89
COCCNC(=O)CSc1ccccc1C(=O)NCC1CCCCC1	i	0.1
O=C(NC1CCCC1)c1ccc2c(c1)N(Cc1ccc(F)cc1)CCS2	-6.42*	-6.42
COc1ccc(CC(=O)Nc2ccc(N3CCOCC3)cc2)cc1S(=O)(=O)N1CCOCC1	i	0.14
Cc1[nH]n(-c2ccc([N+](=O)[O-])cc2)c(=O)c1C=NCCc1c(C)[nH]c2ccccc12	i	.
CN(C)CCN(C(=O)c1ccccc1Cl)c1nc2c(Cl)cccc2s1	i	.
Cc1ccc(S(=O)(=O)c2c(C)nn(C(C)(C)C)c2OC(=O)CC(C)C)cc1	-7.6*	-7.6
O=C(CSc1ccc2nnc(CCNC(=O)c3ccccc3)n2n1)NCCc1ccccc1	i	0.66
CCCCS(=O)(=O)/C=C\C=C/S(=O)(=O)CCCC	i	6.71*
CCN(CC)c1ccc(NC(=O)c2c(C)noc2C)cc1	i	0.43
Cc1cccc(OCc2nnc(SCC(=O)N3c4ccccc4CC3C)n2C)c1C (stereo not given)	-6.03*	-6.03
O=C(/C=C/c1ccc([N+](=O)[O-])cc1)c1ccco1	-7.34*	-7.34
CCC(C)Sc1ccc([C@H]2N[C@@](Cc3ccccc3)(C(=O)OC)[C@H]3C(=O)N(C)C(=O)[C@@H]23)cc1 (stereo not given in full)	i	0.49
S=C(NCc1cccnc1)Nc1ccc(Oc2ccccc2)cc1	i	0.02
CCOC(=O)c1sc(=S)n(C)c1NC(=O)c1ccccc1Cl	i	.
SMILES	KCNQ2 block	KCNQ2 pot
Cc1ccc(C(=O)CSc2nnc(COc3ccc(C#N)cc3)n2-c2ccccc2)cc1	i	0.91
CCOC(=O)c1c(NC(=S)NCCc2ccccc2)sc2c1CC(C(C)C)OC2 (stereo not given)	i	7.54*
Cc1cccc(OC(=O)Cn2c(C(F)(F)F)nc3ccccc32)c1	i	0.08
CCOc1ccc(CN2CCCC(CO)(Cc3ccccc3F)C2)cc1 (stereo not given)	i	0.61
O=C(Nc1nc2c(s1)CCc1ccccc1-2)c1cccs1	i	0.02
FC(F)(F)c1cccc(CN2CCC(c3cc(-c4cccs4)n[nH]3)CC2)c1	i	.
CC1=NN(C(=O)c2ccc(Cn3nc(C)c(Br)c3C)cc2)C(O)(C(F)(F)F)C1 (stereo not given)	i	13.4*
NS(=O)(=O)c1ccc(CCNCc2cc(Cl)ccc2OCc2ccccc2)cc1	i	1.72
Nc1ccccc1C(=O)Nc1cccc2ccccc12	i	.
O=C(COc1ccc(Br)cc1Cl)NC(=S)N1CCc2ccccc21	i	1.28
COc1cccc(-n2c(C)cc(/C=C3\C(=N)N4N=C(CC(=O)N5CCOCC5)SC4=NC3=O)c2C)c1	i	.
COc1ccc(NC(=O)C(Cl)=C(Cl)Cl)cn1	i	.
COc1ccccc1N1CCN(S(=O)(=O)c2ccc(NC(C)=O)cc2)CC1	i	.
COc1ccc(CCNC(=O)Cc2ccc(OCc3ccccc3)c(OC)c2[N+](=O)[O-])cc1OCc1ccccc1	-7.67*	-7.67
CCOC(=O)C1CCN(c2c(C(=O)c3ccccc3)cnc3ccc(CC)cc23)CC1	-7.23*	-7.23
CC1(C)Cc2c(c(N3CCCC3)nc3sc4c(N5CCNCC5)ncnc4c23)CO1	i	.
CN(CC(=O)Nc1ccc(F)c(F)c1F)C(=O)c1ccc(-n2cncn2)c([N+](=O)[O-])c1	i	0.05
Cc1onc(-c2ccccc2)c1C(=O)NC(=S)Nc1sc2c(c1C#N)CCC(C)C2 (stereo not given)	i	10.3*
O=C(c1cccc(C(F)(F)F)c1)c1c[nH]c(C(=O)NCCCN2CCOCC2)c1	i	.
O=C(O)c1ccccc1C(=O)Nc1ccc(Oc2cccc3ccccc23)cc1	i	0.74
Cc1cccc(NC(=O)COc2coc(CN3CCN(c4ccccc4)CC3)cc2=O)c1C	i	.
Cc1ccccc1OC1C(=O)N(Cc2ccc3c(c2)OCO3)C1c1sccc1C (stereo not given)	-5.98*	-5.98
O=C(COC(=O)c1ccc(NC(=O)C2CC=CCC2C(=O)O)cc1)c1ccccc1 (stereo not given)	i	0.12
O=C(NCCc1ccccc1)c1ccc(-c2ccc(F)cc2)o1	-5.84*	-5.84
